# High-throughput results: PubChem BioAssay, National Center for Advancing Translational Sciences (NCATS)
# KDM4E inh: blocks human JMJD2E demethylase activity. Potency, µM (doses to about 57.1 µM), for inactives: at the top dose activity change, negative = inhibition, hits mostly inhibitors. 1.6% of 230,000 active. B2RXH2. AID 2147. JMJD2E catalytic domain, FDH-coupled NADH fluorescence (FDH is formaldehyde dehydrogenase);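 also: potency is read from the fitted curve at half-maximal effect; 0% = wells with enzyme and -100% = buffer wells without enzyme; nearly all actives have a fitted effect of over 50% in size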
# Target sequence (B2RXH2 1-337 limits assumed): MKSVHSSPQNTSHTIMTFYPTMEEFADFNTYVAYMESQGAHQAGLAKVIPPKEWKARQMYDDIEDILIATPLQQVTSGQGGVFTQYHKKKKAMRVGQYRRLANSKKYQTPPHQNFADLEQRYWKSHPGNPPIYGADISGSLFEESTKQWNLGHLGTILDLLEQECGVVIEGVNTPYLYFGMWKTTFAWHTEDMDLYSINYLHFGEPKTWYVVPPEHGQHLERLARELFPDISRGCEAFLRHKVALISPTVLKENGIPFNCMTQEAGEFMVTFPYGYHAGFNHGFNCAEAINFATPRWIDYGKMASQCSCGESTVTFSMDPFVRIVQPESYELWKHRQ
# NPSR antag: blocks cAMP signaling of the human neuropeptide S receptor. Potency, µM (doses to about 38.3 µM), for inactives: top-dose activity change, negative = inhibition, hits mostly inhibitors. CHO-NPSR cells, cAMP TR-FRET, antagonist mode. 1% of 220,000 active. Q6W5P4; also: potency is read from the fitted curve at half-maximal effect; nearly all actives have a fitted effect of over 50% in size
# Tau fibril ThT: blocks human tau fibril formation measured by thioflavin T. 2.1% of 270,000 active. P10636. recombinant tau K18 P301L, heparin-induced fibrillization, ThT fluorescence. AID 1460. Potency, µM (doses to about 57.4 µM), inactives show at the highest dose activity, negative = inhibition, hits mostly inhibitors; also: potency is read from the fitted curve at half-maximal effect; nearly all actives have a fitted effect of over 55% in size
# Target sequence (P10636 561-689 P618L limits assumed): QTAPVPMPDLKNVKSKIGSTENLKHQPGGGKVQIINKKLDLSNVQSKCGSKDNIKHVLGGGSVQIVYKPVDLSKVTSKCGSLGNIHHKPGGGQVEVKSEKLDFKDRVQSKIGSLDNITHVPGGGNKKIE
#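 Heparin-induced (20 uM) aggregation of recombinant human K18 P301L tau, 15 uM unlabeled with 0.24 uM labeled, pH 7 acetate buffer, 6 hr at 37 C with compound. Fibrils quantified by 30 uM ThT fluorescence after 1 hr ambient incubation.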
# Tau fluor counter: counter-screen for tau fibril formation inhibitors | AID 1463 | tau K18 P301L (four-repeat tau fragment) Alexa594 fluorescence, heparin fibrillization | Potency, µM (series often up to 57.7 µM), for the others: top-dose activity change, negative = decrease | 0.93% of 280,000 active; also: potency is read from the fitted curve at half-maximal effect; nearly all actives have a fitted effect of over 55% in size
#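 Human K18 P301L tau (15 uM unlabeled plus 0.24 uM Alexa 594-labeled, final) in 100 mM sodium acetate pH 7 was mixed with compound and 20 uM heparin and incubated 6 hr at 37 C.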
# Tau fibril FP: inhibitors of human tau fibril formation; 0.39% of 280,000 active; K18 P301L tau heparin fibrillization, Alexa594 FP, 6 h; Potency, µM (series often up to 57.7 µM), inactives show at the highest dose activity, negative = inhibition, usual class: inhibitors; P10636; also: potency is read from the fitted curve at half-maximal effect; nearly all actives have a fitted effect of over 55% in size
#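 Recombinant K18 P301L […], labeled with Alexa 594 at 0.24 uM over 15 uM unlabeled; heparin inducer 20 uM final; 37 C, 6 hr; FP endpoint.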
# PNC assembly inh: perinucleolar compartment assembly inhibition. PC3M PTB-GFP, PNC prevalence imaging, 16 h; stronger effect = lower value. activity change (PNC), negative = inhibition, % at 10 µM. 3.1% of 140,000 active;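 active = readout at or below -70, meaning at least 70% loss of cells showing the perinucleolar compartment, a nuclear body marking cancer cells; inconclusive = readout between -30 and a set limit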;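 also: plate controls were DMSO wells for no effect and camptothecin positive control wells for full effect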
#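 Read-out is percentage of cells bearing a perinucleolar compartment, from automated 20x imaging of fixed, Hoechst-stained PC3M PTB-GFP cells. Cells were seeded 4 h, then exposed 16 h to compound (23 nl of library stock) in duplicate plates.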
# * = called active by the depositor; ? = inconclusive; / = not tested or not shown; [ ] = another dose, or the depositor's remark. Hits are enriched below; roughly 5.1% of the tested compounds scored in any of these assays. Unless noted, calls follow the shape of the dose curve; as a rule, active = well fitted curve in the direction sought with a large enough effect; inconclusive = small, poorly fitted or top-dose-only effect, or another doubt; inactive = no such curve, though single readings can be large; an effect the other way counts as inactive or inconclusive. Unless noted, % is scaled to controls: 0 for no effect and ±100 for the full control effect.
SMILES,KDM4E inh,NPSR antag,Tau fibril ThT,Tau fluor counter,Tau fibril FP,PNC assembly inh
O=C(CSCCO)Nc1ccc(C2CCCCC2)cc1,2%,4%[46.1 µM],-1%,-10%,-3%,-127*
CCc1ccc(C(=O)/C=C/c2ccc([N+](=O)[O-])o2)cc1,-21%,?,8.9µM*,?,?,15
CC(C)(C)c1ccc(C(=O)Nc2ccccc2NC(=O)c2ccco2)cc1,-11%,-26%[46.1 µM],-15%,?,-13%,56
CN(C)c1ccc(/C=N/n2ncc3ccccc32)cc1,?,-20%[46.1 µM],4µM*,?,14%,-14
CCNc1nc(Oc2ccc(=O)n(-c3ccccc3)n2)nc(N(C)C)n1,-1%,-17%[46.1 µM],2%,-1%,6%,62
N#CC1=C(N)Oc2n[nH]c(-c3cccs3)c2C1c1cccs1 (stereo not given),-9%,-9%[46.1 µM],28µM*,?,-15%,20
CC(C)NC(=O)CSc1nc(-c2cccs2)cc(-c2ccccc2)c1C#N,-4%,10µM*,-1%,3%,3%,3
COCCCNC(=O)c1c(NC(=O)c2cc(=O)c3ccccc3o2)sc2c1CCCC2,/,/,?,-20%,1%,/
Cc1nc(NC(=O)c2ccccc2)sc1-c1csc(Nc2ccc(F)cc2)n1,-8%,-22%[46.1 µM],11µM*,14µM*[quencher],?,-100*
CC(C)c1ccc(NS(=O)(=O)c2ccc3[nH]cc(C(=O)NCC4CCCO4)c(=O)c3c2)cc1 (stereo not given),/,/,-8%,?,16µM*,/
S=c1nc(SCc2ccccc2)[nH]c2ccccc12,1%,10µM*,?,-26%,?,/
Cc1ccc(CO/N=C\Cc2snc(Sc3ncc(C(F)(F)F)cc3Cl)c2C#N)cc1,-5%,10µM*,?,?,4%,18
O=C(c1ccco1)N1CCN(C(=O)N2c3ccccc3Sc3ccccc32)CC1,11%,?,?,-13%,3%,-89*
O=C(CSc1nnc(-c2ccc(F)cc2)o1)N1CCCc2ccccc21,/,/,-14%,-16%,1%,/
CC(C)(CC(=O)NCc1ccc(Cl)cc1Cl)CC1=NS(=O)(=O)c2ccccc2N1,/,/,7%,-30%,-11%,/
Cc1ccc2nc(/C(C#N)=C/c3ccc(-c4cccc([N+](=O)[O-])c4)o3)[nH]c2c1,-1%,-8%,1.4µM*,?,-5%,?
Cc1ccc(S(=O)(=O)NNC(=O)c2sc3nc(C)cc(C)c3c2-n2cccc2)cc1,6%,-21%[46.1 µM],?,-15%,7%,-90*
Oc1ccccc1/C=N/NC(=S)NC1CC2CC1C1C=CCC21 (stereo not given),16µM*,?,-11%,13µM*[quencher],-13%,/
Cc1cc(C)nc(N/N=C/C=C/c2ccccc2)n1,5%,-38%,-5%,0%,-1%,-104*
COc1ccccc1CNC(=O)c1cnn(-c2ccc(F)cc2F)c1C1CCN(C(=O)OC(C)(C)C)CC1,/,/,-2%,-4%,4%,/
COc1ccc(OCC(O)CN2CCN(c3ccc(Cl)cc3)CC2)cc1 (stereo not given),3%,4%,?,-23%,-6%,/
O=C(/C=C\Nc1ccc2c(c1)OCO2)c1ccc(Cl)s1,-12%,2%,2.8µM*,-17%,-4%,/
COc1cc(C2C(C(=O)Nc3ccccc3C)=C(C)Nc3nc(SCc4cc(C)ccc4C)nn32)ccc1O (stereo not given),/,/,-10%,-26%,-8%,/
COC(=O)c1cc(Cl)ccc1NC(=O)CSc1ncc(S(=O)(=O)c2ccc(Br)cc2)c(=O)[nH]1,/,/,32µM*,-17%,?,/
CCOC(=O)c1c(C)oc2ncnc(Nc3ccc(OC)c(OC)c3)c12,/,/,-10%,-16%,8%,/
SMILES,KDM4E inh,NPSR antag,Tau fibril ThT,Tau fluor counter,Tau fibril FP,PNC assembly inh
CCOC(=O)c1c(Nc2ccccc2N)cc(C)nc1C,9%,9%[46.1 µM],3%,2%,2%,-107*
Cc1ccc(C(=O)NC(=S)Nc2cc(-c3nc4ccccc4s3)ccc2C)cc1,-5%,?,-15%,-10%,-4%,-109*
CCCCn1c(=O)c2oc3ccccc3c2n(CC(=O)Nc2ccc(CC)cc2)c1=O,/,/,6%,-4%,-14%,/
CC1CCC/C(=C\Nc2ccc(O)cc2)C1=O (stereo not given),?,-4%[46.1 µM],18µM*,?,?,13
COc1ccc(-c2cc(C(=O)OC(C)C(=O)Nc3c(C)n(C)n(-c4ccccc4)c3=O)c3ccccc3n2)cc1 (stereo not given),?,-29%[46.1 µM],-13%,-24%,5%,-86*
O=C(/C=C/Nc1cccc(F)c1)c1ccco1,-24%,-8%[46.1 µM],?,-17%,-5%,28
Cc1cc(C)n2[nH]c(=O)c(N=Nc3cccc(Cl)c3)c2n1,2%,-29%[46.1 µM],?,-8%,2%,33
CC(=O)c1nn(-c2cccc(Br)c2)cc1C(=O)c1ccco1,9%,-9%[46.1 µM],10%,1%,-14%,-10
Cc1c(-c2nnc(SCC(=O)Nc3ccccc3F)o2)nnn1-c1ccc(F)cc1,/,/,?,-5%,9%,/
COc1ccccc1-n1c(-c2ccccc2)c[n+]2c1CCc1ccccc1-2,-3%,-15%,-8%,-1%,3%,/
Cc1ccc(N2C(=O)[C@@H]3[C@H](C2=O)C2c4ccccc4C=CN2[C@@H]3C(=O)c2ccco2)cc1 (stereo not given in full),-3%,-10%[46.1 µM],25µM*,-22%,?,-7
O=C(O)c1cccc(N2C(=O)C3CC=C(Cl)CC3C2=O)c1 (stereo not given),4%,-4%[46.1 µM],-6%,-5%,-5%,50
Cc1nc2ccc(S(=O)(=O)N(C)CC(=O)Nc3ccc(C(C)C)cc3)cc2s1,/,/,-15%,-24%,-3%,/
O=c1cc(-c2c(F)c(F)c(F)c(F)c2F)oc2ccccc12,-1%,?,-21%,-14%,-5%,30
CCCOc1ccc(CNC(=O)CCCn2nc(C)c3sc4ccccc4c3c2=O)cc1,/,/,?,-28%,-5%,/
CCN1C(=O)/C(=C2\C=Cc3cc(C)ccc3N2CC)OC1=S,-4%,-5%,?,-9%,5%,?
CCN(CCS(=O)(=O)c1ccc(Cl)cc1)C(=O)Nc1ccccc1,6%,?,-11%,-16%,3%,/
Cn1c(=O)c2c(-c3ccc(Br)cc3)n(Cc3ccc(F)cc3)cc2n(C)c1=O,/,/,?,-21%,-13%,/
Cc1cnc(NC(=O)CSc2nnc(COc3c(C)cccc3C)o2)s1,6%,-8%,-7%,-11%,13%,-119*
CN1CCN(C2=C(Cl)C(=O)N(c3ccc(Cl)c(Cl)c3)C2=O)CC1,0%,-7%[46.1 µM],14µM*,-28%,?,38
COc1cccc(/C=N/NC(=O)c2ccc(=O)n(C)c2)c1O,11µM*,8%,-14%,-3%,-8%,?
